{
  "source": "PubChem BioAssay AID540352",
  "about": "(National Center for Advancing Translational Sciences (NCATS), 2011)",
  "note": "Inconclusive results are not listed. Active and inactive are the calls of the source. Calls follow the shape of the dose curve; as a rule, active = well fitted inhibition curve with a large enough effect; inconclusive = small, poorly fitted or top-dose-only effect; inactive = no such curve, though single readings can be large or run the other way.",
  "data": [
    {"experiment": "qHTS for Inhibitos of Bacillus subtilis Sfp phosphopantetheinyl transferase (PPTase): Chemistry Optimization Followup in B. Subtilis 168", "settings": "B. subtilis 168 growth, BacTiter-Glo luminescence, 5 h; series mostly up to 114 µM; activity change, negative = inhibition: at the top concentration", "description": "Phosphopantetheinyl transfer is a process essential to cellular viability and maintenance. Cell-permeable and stable compounds acting as PPTase inhibitors are anticipated to be antimicrobial agents in organisms with complimenting genotypes. […] This experiment evaluated a series of test compounds for antimicrobial activity with B. subtilis 168 (genotype: acpS+ and sfp-), a strain that contains a frameshift mutation in the sfp locus and thus requires a functional AcpS gene product for viability. [Mootz HD, 2001] This strain is expected to be sensitized to cell-permeable AcpS inhibitors, and insensitive to Sfp inhibitors. NIH Chemical Genomics Center [NCGC] NIH Molecular Libraries Probe Centers Network [MLPCN] MLPCN Grant: MH083266-01 Assay Submitter (PI): Michael Burkart, University of California, San Diego\nInnoculum preparation. Bacillus subtilis 168 is maintained on lysogeny broth (LB) solidified by the addition of 1.5% w/v agar. Single colonies were used to LB medium (2 mL) and shaken overnight at 30 masculineC. In the morning, this culture (100 ul) was used to seed a fresh LB medium (10 mL) and was shaken at 30 masculineC until the culture OD600 reached 0.5. This culture was diluted 1:100 in fresh LB medium to provide the inoculum below. Bacterial susceptibility. LB medium (2 uL) is dispensed into wells of a sterile white 1536-well plate. Test compounds (23 nL) prepared as serial dilutions in DMSO are added to the plate by pintool transfer. Innoculum (2 uL) is added, the plates are covered with a vented Kalypsys assay lid and incubated at 30 masculineC. After 5 h, Bac-Titer Glo (4 uL; Promega Corp, Madison, WI) is added to the plates. They are incubated 10 minutes at room temperature and then the luminescence detected in a ViewLux multimodal plate reader.", "values": [
      {"smiles": "COc1ccnc(NC(=S)N2CCN(c3cccc(Cl)c3Cl)CC2)c1", "Potency": "9.37 µM (active)"},
      {"smiles": "Cc1ccnc(NC(=S)N2CCN(c3ccc(Cl)c(Cl)c3)CC2)c1", "Potency": "11.8 µM (active)"},
      {"smiles": "FC(F)(F)c1cc(N2CCN(C(=S)Nc3cc(Cl)ccn3)CC2)cc(C(F)(F)F)c1", "Potency": "37.3 µM (active)"},
      {"smiles": "Cc1cccc(NC(=S)N2CCN(c3cccc(C(F)(F)F)c3)CC2)c1", "activity change, negative = inhibition": "-17.9% (inactive)"},
      {"smiles": "Cc1cc(C)nc(NC(=S)N2CCN(Cc3cccc4ccccc34)CC2)c1", "Potency": "37.3 µM (active)"},
      {"smiles": "Cc1ccnc(NC(=S)N2CCN(c3ccc(N)cc3)CC2)c1", "activity change, negative = inhibition": "-18.5% (inactive)"},
      {"smiles": "Cc1ccnc(NC(=S)NC2CCN(c3cccc(C(F)(F)F)c3)CC2)c1", "Potency": "46.9 µM (active)"},
      {"smiles": "COC(=O)c1ccnc(NC(=S)N2CCN(c3cccc(C(F)(F)F)c3)CC2)c1", "Potency": "41.8 µM (active)"},
      {"smiles": "Cc1cc(C)nc(NC(=S)N2CCN(c3ccc(C(F)(F)F)cc3[N+](=O)[O-])CC2)c1", "Potency": "41.8 µM (active)"},
      {"smiles": "FC(F)(F)c1cccc(N2CCN(C(=S)Nc3ncnc4ccccc34)CC2)c1", "Potency": "6.63 µM (active)"},
      {"smiles": "CN(C)c1ccc2nc(NC(=S)N3CCN(c4cccc(C(F)(F)F)c4)CC3)sc2c1", "Potency": "5.91 µM (active)"},
      {"smiles": "Cc1ccnc(NC(=S)NCCN(C)c2cccc(C(F)(F)F)c2)c1", "activity change, negative = inhibition": "-19.2% (inactive)"},
      {"smiles": "COc1ccnc(NC(=S)N2CCN(c3ccc(Cl)cc3Cl)CC2)c1", "Potency": "13.2 µM (active)"},
      {"smiles": "Cc1cc(C)nc(NC(=S)N2CCN(c3ccc4cn(C)nc4c3)CC2)c1", "activity change, negative = inhibition": "-14.6% (inactive)"},
      {"smiles": "COc1ccc(NC(=S)N2CCN(c3cccc(C(F)(F)F)c3)CC2)nc1", "activity change, negative = inhibition": "-22% (inactive)"},
      {"smiles": "FC(F)(F)c1cccc(N2CCN(C(=S)Nc3ccccn3)CC2)c1", "Potency": "46.9 µM (active)"},
      {"smiles": "COc1cccc(NC(=S)N2CCN(c3cc(Cl)cc(Cl)c3)CC2)n1", "activity change, negative = inhibition": "-1.53% (inactive)"},
      {"smiles": "Cc1ccnc(NC(=S)N[C@H]2CCN(c3cccc(C(F)(F)F)c3)C2)c1", "Potency": "52.7 µM (active)"},
      {"smiles": "Cc1ccnc(NC(=S)N2CC3CN(c4cccc(C(F)(F)F)c4)CC3C2)c1", "note": "(stereo not given)", "Potency": "11.8 µM (active)"},
      {"smiles": "Cc1cc(C)nc(NC(=S)N2CCN(Cc3c(F)cccc3Cl)CC2)c1", "activity change, negative = inhibition": "-23.3% (inactive)"},
      {"smiles": "FC(F)(F)c1cccc(N2CCN(C(=S)Nc3ccncc3)CC2)c1", "Potency": "41.8 µM (active)"},
      {"smiles": "Cc1cc(C)nc(NC(=S)N2CCN(c3ccc(Cl)cc3F)CC2)c1", "Potency": "23.5 µM (active)"},
      {"smiles": "Cc1ccnc(NC(=S)N2CCCN(c3cccc(C(F)(F)F)c3)CC2)c1", "Potency": "16.7 µM (active)"},
      {"smiles": "S=C(Nc1cc(Cl)ccn1)N1CCN(c2ccc3ccccc3n2)CC1", "Potency": "33.2 µM (active)"},
      {"smiles": "Cc1cc(C)nc(NC(=S)N2CCN(c3ccc(Cl)cc3Cl)CC2)c1", "Potency": "23.5 µM (active)"},
      {"smiles": "Cc1ccnc(NC(=S)N2CCN(c3ccc(Br)cc3)CC2)c1", "Potency": "23.5 µM (active)"},
      {"smiles": "Cc1cc(C)nc(/N=C(\\NC#N)N2CCN(c3cccc(C(F)(F)F)c3)CC2)c1", "Potency": "46.9 µM (active)"},
      {"smiles": "Cc1cc(C)nc(NC(=S)N2CCN(c3ccc(Cl)cc3C(F)(F)F)CC2)c1", "Potency": "9.37 µM (active)"},
      {"smiles": "Cc1cc(C)nc(NC(=S)N2CCN(c3ccc(Cl)nn3)CC2)c1", "activity change, negative = inhibition": "-33.3% (inactive)"},
      {"smiles": "Cc1cc(C)nc(NC(=S)N2CCN(c3ccc([N+](=O)[O-])cc3Cl)CC2)c1", "Potency": "9.37 µM (active)"},
      {"smiles": "FC(F)(F)c1cccc(N2CCN(C(=S)Nc3cc(C(F)(F)F)ccn3)CC2)c1", "Potency": "13.2 µM (active)"},
      {"smiles": "Cc1cc(C)nc(NC(=S)N2CCN(c3cncs3)CC2)c1", "Potency": "46.9 µM (active)"},
      {"smiles": "Cc1cc(C)nc(NC(=S)N2CCN(c3ccc4nncn4c3)CC2)c1", "activity change, negative = inhibition": "-15.5% (inactive)"},
      {"smiles": "COc1cccc(NC(=S)N2CCN(c3cc(C(F)(F)F)cc(C(F)(F)F)c3)CC2)n1", "activity change, negative = inhibition": "-7.94% (inactive)"},
      {"smiles": "Cc1cc(C)nc(NC(=S)N2CCN(c3cc(Cl)c(Cl)cc3Cl)CC2)c1", "Potency": "21 µM (active)"},
      {"smiles": "FC(F)(F)c1cnc(N2CCN(C(=S)Nc3cc(Cl)ccn3)CC2)c(Cl)c1", "Potency": "14.8 µM (active)"},
      {"smiles": "Cc1ccnc(NC(=S)N2CCN(c3cc(C(F)(F)F)cc(C(F)(F)F)c3)CC2)c1", "Potency": "13.2 µM (active)"},
      {"smiles": "Cc1ccc(N2CCN(C(=S)Nc3cc(C)ccn3)CC2)cc1", "Potency": "59.1 µM (active)"},
      {"smiles": "COc1cccc(NC(=S)N2CCN(c3ccccc3C(F)(F)F)CC2)n1", "Potency": "26.4 µM (active)"},
      {"smiles": "Cc1cc(C)nc(NC(=S)N2CCN(c3ccc(Cl)c(Cl)c3Cl)CC2)c1", "Potency": "9.37 µM (active)"}
    ]}
  ]
}
